Screening data as filed in PubChem BioAssay.
AmpC det inh – inhibitors of E. coli AmpC beta-lactamase with detergent; purified AmpC, nitrocefin hydrolysis with detergent; AID 584; P00811; actives 0.09% (n = 71,000); Potency, µM (titrated, usually from 28.7 µM); active = well fitted curve in the direction sought with a large enough effect; inconclusive = small, poorly fitted or top-dose-only effect
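E. coli AmpC (5.3 nM) in 20 mM phosphate pH 7.0 with 0.01% Triton X-100, preincubated 15 min RT with compound; nitrocefin (2 uL of 800 uM stock) hydrolysis followed by 480 nm absorbance every 20 s over 4 min.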
AmpC nodet inh – AmpC beta-lactamase inhibition, detergent-free assay. P00811. Potency, µM (titrated, usually from 28.7 µM). AID 585. actives 1.8% (n = 71,000). AmpC nitrocefin hydrolysis, absorbance 480 nm, no detergent
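AmpC, 20 mM phosphate pH 7.0; 15 min cpd preinc, RT; start with nitrocefin (800 uM stock); A480 kinetic read, 20 s intervals, 4 min. No-enzyme wells = negative control.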
Anthrax LT inh – anthrax lethal toxin internalization inhibition; Potency, µM (doses to about 40 µM), actives largely listed as inhibitors; actives 0.67% (n = 70,000); Cells, anthrax lethal toxin internalization, FRET ratio (460/530); also: nearly all actives have a fitted effect of over 50% in size
SmPrx2 inh – Schistosoma mansoni Prx2 inhibition; S. mansoni Prx2 activity coupled to TGR/GSH (TGR is thioredoxin glutathione reductase), NADPH fluorescence loss, qHTS; Potency, µM; actives 0.07% (n = 65,000); AID 448
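qHTS, coupled TGR/Prx2 format; 15 min compound preincubation at RT; reaction started with H2O2 (2.5 mM aliquot); kinetic NADPH fluorescence decrease, ex 365/em 450 nm.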
A number is an active result; 0 = inactive; ? = inconclusive; - = not tested or not shown; [ ] = remark or other dose. Most compounds without a hit are left out; they make up all but 2.4% or so of the library. Unless noted, calls follow the shape of the full dose curve.

SMILES | AmpC det inh | AmpC nodet inh | Anthrax LT inh | SmPrx2 inh
Cn1cc(-c2nc3cnc(Oc4ccccc4)nc3n(C)c2=O)c2ccccc21 | 0 | 0 | ? | 0
COc1ccc(/C=C/N(CCc2ccc(OC)c(OC)c2)C(=O)C(F)(F)F)cc1 | - | - | 0[8 µM] | -
Nc1nc(N)nc(CC(=O)O)n1 | 0[5.75 µM] | 0[5.75 µM] | 0[8 µM] | 0
CCn1c(SCC#N)nc2c(c1=O)C1(CCCC1)Cc1ccccc1-2 | 0 | 0 | 10µM | 0
[O-]/[N+](=N\O)c1ccccc1 | 0 | 0 | 0 | -
